IL1B secr inh: inhibitors of inflammasome signaling (IL-1 beta secretion); THP-1 LPS/ATP IL-1B secretion, AlphaLISA, 16 h; active compounds read low; activity change, % at 57.5 µM; 4.7% of 360,000 active; in the data active = activity change below about -50%; inconclusive = mostly about -30% to -49%
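THP-1 cells pretreated 1 hr with compounds (up to 57.5 uM final), then stimulated with LPS (250 ng/mL final) plus ATP (1.25 mM final); secreted IL-1B measured by AlphaLISA after 16 hr, decreased signal indicating inhibition.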
TDP1 cell noCPT: qHTS for Inhibitors of human tyrosyl-DNA phosphodiesterase 1 (TDP1): qHTS in cells in absence of CPT. AID 686978, 2013. Potency, µM (doses to about 46.2 µM), for inactives: at the highest dose activity change, negative = growth inhibition, actives largely listed as inhibitors. 15% of 420,000 active. DT40 Tdp1-/- hTDP1 cells, no CPT, ATP luminescence, 48 h; also: potency is read from the fitted curve at half-maximal effect; nearly all actives have a fitted effect of over 55% in size
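Stably hTDP1-transfected Tdp1-null chicken DT40 cells were treated with library compounds minus camptothecin and grown for at least 48 hr at 37 °C, after which cellular ATP was quantified by luminescence.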
TDP1 inh: inhibitors of human tyrosyl-DNA phosphodiesterase TDP1 | Potency, µM (top dose mostly 130 µM), inactives show at the top dose activity change, negative = inhibition, most hits filed as inhibitors | 0.28% of 350,000 active | AID 485290 | recombinant TDP1, AlphaScreen DNA substrate cleavage; also: potency is read from the fitted curve at half-maximal effect; nearly all actives have a fitted effect of over 40% in size
Target sequence (Q9NUW8 whole entry, looked up): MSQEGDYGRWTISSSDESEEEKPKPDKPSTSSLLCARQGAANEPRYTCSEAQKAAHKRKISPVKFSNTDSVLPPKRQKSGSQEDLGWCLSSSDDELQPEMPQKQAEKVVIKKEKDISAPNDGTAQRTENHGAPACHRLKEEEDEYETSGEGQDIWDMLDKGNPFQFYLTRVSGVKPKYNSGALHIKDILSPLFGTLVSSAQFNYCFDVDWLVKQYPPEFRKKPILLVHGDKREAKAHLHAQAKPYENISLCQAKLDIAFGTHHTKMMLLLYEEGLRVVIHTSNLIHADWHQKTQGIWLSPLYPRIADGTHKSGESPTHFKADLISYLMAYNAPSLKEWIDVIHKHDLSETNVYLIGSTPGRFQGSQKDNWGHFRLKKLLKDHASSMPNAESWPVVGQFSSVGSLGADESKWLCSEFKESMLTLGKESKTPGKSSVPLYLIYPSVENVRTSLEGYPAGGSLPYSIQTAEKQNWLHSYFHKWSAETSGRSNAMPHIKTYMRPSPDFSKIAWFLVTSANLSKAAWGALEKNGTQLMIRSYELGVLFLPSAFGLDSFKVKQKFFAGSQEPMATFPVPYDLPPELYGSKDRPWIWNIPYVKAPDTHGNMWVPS
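AlphaScreen read-out: signal falls as enzyme removes the 3' tyrosine-FITC from a 5'-biotinylated DNA oligo (15 nM, 5 min, RT). Enzyme was E. coli-made recombinant Tdp1 at 1 nM, exposed to compound for 15 min beforehand; beads 10 ug/ml, 10 min.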
TDP1 cell CPT: DT40-hTDP1 cell growth loss with CPT; 12% of 420,000 active; chicken DT40 Tdp1-/-;hTDP1 cells + 20 nM CPT, ATP luminescence, 48 h; Potency, µM (doses to about 46.2 µM), without a hit: at the top dose activity change, negative = growth inhibition, most hits filed as inhibitors; also: potency is read from the fitted curve at half-maximal effect; nearly all actives have a fitted effect of over 55% in size
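Chicken DT40 Tdp1-/- cells complemented with human TDP1, 400 cells/well, exposed to compounds plus 20 nM camptothecin for at least 48 h at 37 C; viability read as ATP content by CellTiter-Glo luminescence.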
Six1-Eya2 blk: blocks human Six1 binding to Eya2; Q15475+O00167; AlphaScreen GST-Six1/His-Eya2 binding, biochemical; active compounds read low; activity change, % (concentration not given with the values); 0.56% of 360,000 active; in the data active = activity change below about -65%; inconclusive = mostly about -30% to -63%
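Six1/Eya2 binding was read as AlphaScreen signal after compounds were pinned into GST-Six1 plus His-tagged Eya2 (5X stock 250/500 nM) in pH 8.0 Tris/NaCl/TCEP buffer, beads added, then incubated 1 h, 37 C, dark.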
CtBP-E1A inh: blocks the CtBP interaction with E1A; AlphaScreen GST-E1A/His-CtBP binding, 1536-well; active compounds read low; activity change, % (no concentration beside the values); 0.49% of 340,000 active; AID 651724; in the data active = activity change below about -65%; inconclusive = mostly about -30% to -63%
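Steps: dispense buffer (Tris pH 8.0, NaCl 300 mM, TCEP 1 mM, BSA, Tween 20); add 5X protein mix (GST-E1A, His-CtBP, 125 nM each); pin 23 nL compound; 2 h at 37 °C, dark; add 5X beads (50 ug/mL); 1 h; read.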
Active calls of the source: *; [ ] = another dose, or the depositor's remark. A selection: hits, their analogues and other compounds. The true share with any hit is near 18%. Unless noted, calls follow the shape of the dose curve; as a rule, active = well fitted curve in the direction sought with a large enough effect; inconclusive = small, poorly fitted or top-dose-only effect, or another doubt; inactive = no such curve, though single readings can be large; an effect the other way counts as inactive or inconclusive. % is scaled to controls: 0 for no effect and ±100 for the full control effect.

Results for NC(N)=Nc1nc(-c2ccccc2)c2ccccc2n1 ?
TDP1 cell noCPT: 15µM*; TDP1 inh: 0%; TDP1 cell CPT: 26µM*; Six1-Eya2 blk: inconclusive; CtBP-E1A inh: inconclusive

What do the screens show for `COCc1nc2oc3ccc(C)cc3c(=O)c2cc1C(=O)OC`?
IL1B secr inh: inconclusive; TDP1 cell noCPT: -8%; TDP1 cell CPT: -9%; Six1-Eya2 blk: 2; CtBP-E1A inh: -5

Results for COCc1c(C(=O)N2CCN(C3CCCCC3)CC2)cnn1-c1ncc(C)c(-c2cccs2)n1 ?
TDP1 cell noCPT: -5%; TDP1 cell CPT: 2%[9.04 µM]

How did C/C(=C\c1ccccc1)C(=O)NCCc1ccccc1 do in these assays?
IL1B secr inh: -6; TDP1 cell noCPT: -8%; TDP1 inh: -5%; TDP1 cell CPT: 1%; Six1-Eya2 blk: -5; CtBP-E1A inh: 4

How did C/C=C/C=C\C(=O)Nc1cccc(C2=NOC3(C2)C[C@@H](C(N)=O)N(C(=O)c2cc([N+](=O)[O-])cc([N+](=O)[O-])c2C)C3)c1 (some centres not stated) do in these assays?
IL1B secr inh: -15; TDP1 cell noCPT: inconclusive; TDP1 inh: 2%; TDP1 cell CPT: 16µM*; Six1-Eya2 blk: -7; CtBP-E1A inh: -9

Results for CCNc1ncc2nc(-c3cccs3)c(=O)n(-c3ccccc3)c2n1 ?
TDP1 cell noCPT: -6%; TDP1 cell CPT: -18%

Results for CCOC(=O)c1cc2occc2n1CC(=O)N1CCCc2ccccc21 ?
IL1B secr inh: -14; TDP1 cell noCPT: inconclusive; TDP1 inh: 8%; TDP1 cell CPT: inconclusive; Six1-Eya2 blk: -7; CtBP-E1A inh: -15

How did O=C(Nc1cccc(F)c1)c1ccccc1 do in these assays?
IL1B secr inh: -12; TDP1 cell noCPT: 0%; TDP1 inh: 2%; TDP1 cell CPT: -29%; Six1-Eya2 blk: 2; CtBP-E1A inh: 4

How did CC(Oc1ccc([N+](=O)[O-])cc1Cl)C(=O)Nc1ccc(C(N)=O)cc1 (configuration not stated) do in these assays?
IL1B secr inh: 70; TDP1 cell noCPT: -29%; TDP1 inh: 3%; TDP1 cell CPT: 4%; Six1-Eya2 blk: -3

Results for CC(C)(C)C(=O)NC1(C(F)(F)F)NC(=O)N(Cc2ccccc2)C1=O (configuration not stated) ?
IL1B secr inh: 51; TDP1 cell noCPT: 2%; TDP1 cell CPT: 18%; Six1-Eya2 blk: -18; CtBP-E1A inh: 8

What do the screens show for `Cc1cccc(N2C(=O)N(CC(=O)C(C)(C)C)c3ccccc3S2(=O)=O)c1C`?
TDP1 cell noCPT: 13µM*; TDP1 inh: 5%; TDP1 cell CPT: 15µM*

Results for CCCCNC(=O)O[C@H]1C[C@@H]2CCN3C(=O)CCC(C)(C)[C@H](C1)[C@H]23 ?
IL1B secr inh: 22; TDP1 cell noCPT: -6%; TDP1 cell CPT: -28%; Six1-Eya2 blk: 6; CtBP-E1A inh: -3

How did Cc1cccc(C)c1NC(=O)CSc1nnc(-c2ccco2)c(-c2ccco2)n1 do in these assays?
IL1B secr inh: -77*; TDP1 cell noCPT: -23%; TDP1 cell CPT: -11%; Six1-Eya2 blk: -67*; CtBP-E1A inh: -26

How did COc1cccc(NC(=O)CN(C)C(=O)c2ccccc2-c2nc3ccccc3s2)c1 do in these assays?
IL1B secr inh: -2; TDP1 cell noCPT: 23µM*; TDP1 inh: 3%; TDP1 cell CPT: inconclusive; Six1-Eya2 blk: -7; CtBP-E1A inh: 16

Results for COc1cc(/C=C/c2cccc[n+]2C)ccc1OCC(=O)Nc1cccc(Cl)c1 ?
IL1B secr inh: -71*; TDP1 cell noCPT: 18µM*; TDP1 cell CPT: -18%; Six1-Eya2 blk: 3; CtBP-E1A inh: -1

How did COc1ccccc1S(=O)(=O)Cc1ccc(C(=O)N2CCN(c3cccc(Cl)c3)CC2)o1 do in these assays?
IL1B secr inh: 14; TDP1 cell noCPT: 5.8µM*; TDP1 inh: 5%; TDP1 cell CPT: 6.5µM*; Six1-Eya2 blk: -1; CtBP-E1A inh: -2

Compound activity: PubChem BioAssay, National Center for Advancing Translational Sciences (NCATS)
